Measurements as given in PubChem BioAssay (Tox21).
Inconclusive results are not listed. Entries that show only a call come without a potency. Activity calls are given as the source filed them. Calls come from the whole dose curve; as a rule, active = well fitted cell-killing curve with a large enough effect in the repeat runs; inconclusive = weak or mixed curves, or effect the other way; inactive = no such curve, though single readings can be large or run the other way.

Experiment: qHTS assay to identify small molecule agonists of the vitamin D receptor (VDR) signaling pathway - cell viability counter screen (AID 743224); note: nearly all actives have a fitted effect of over 50% in size
Conditions: VDR-bla HEK293T viability, CellTiter-Glo luminescence, 16 h; series mostly up to 62.6 µM
Source text: U.S. Tox21 Program National Center for Advancing Translational Sciences [NCATS] NIH Chemical Genomics Center [NCGC] U.S. Environmental Protection Agency [EPA] National Institutes of Environmental Health Sciences [NIEHS] National Toxicology Program [NTP] U.S. Food and Drug Administration [FDA] Tox21 Assay Overview: The vitamin D receptor (VDR), a member of nuclear hormone receptor superfamily, plays a critical role in calcium homeostasis and bone metabolism. It is also involved in cell differentiation and growth, and thrombogenicity. […] The cytotoxicity of the Tox21 compound library against the VDR-bla cell line was tested in parallel by measuring the cell viability using CellTiter-Glo assay (Promega, Madison, WI) in the same wells.
Tox21 Assay Protocol Summary: VDR-bla cells were dispensed at 2,000 cells/6 uL/well into black wall/clear-bottom 1536-well plates using a Multidrop Combi (Thermo Fisher Scientific, Waltham, MA) dispenser. After the assay plates were incubated at a 37C and 5% CO2 for 4 h, 23 nL of compounds dissolved in DMSO, positive controls or DMSO only was transferred to the assay plate by a Pintool station (Kalypsys, San Diego, CA). The plates were incubated at 37C and 5% CO2 for 16 h. After 1 uL of LiveBLAzerTM B/G FRET substrate was added using a Bioraptr Flying Reagent Dispenser (FRD) workstation (Beckman Coulter, Indianapolis, IN, USA), the plates were incubated at room temperature for 2 h, and fluorescence intensity was measured by an Envision plate reader (PerkinElmer, Shelton, CT). For cell viability readout that measures cytotoxicity, 3 ul/well of CellTiter-Glo reagent was added into the assay plates using a FRD. After 30 min incubation at room temperature, the luminescence intensity in the plates was measured using a ViewLux (PerkinElmer) plate reader.
Potency is the fitted concentration of half-maximal effect.

| SMILES | Potency |
| --- | --- |
| COc1cc(C[C@@H](C)N)c(OC)cc1C | inactive |
| O=c1oc2ccccc2c(O)c1C1CCCc2ccccc21 (stereo not given) | inactive |
| OCCBr | inactive |
| CCOC(=O)/C=C(C)/C=C/C[C@@H](C)CCCC(C)C | 34.7 µM (active) |
| CC1=NNC(=O)N(/N=C/c2cccnc2)C1 | inactive |
| COC(=O)c1ccccc1S(=O)(=O)NC(=O)Nc1nc(C)cc(C)n1 | inactive |
| CSc1ccc(C(=O)C(C)(C)N2CCOCC2)cc1 | inactive |
| CCN(Cc1ccc(Cl)nc1)/C(=C/[N+](=O)[O-])NC | inactive |
| O=S(=O)(O)C(F)(F)C(F)(F)C(F)(F)C(F)(F)C(F)(F)C(F)(F)F | inactive |
| CCOC(=O)N(C)C(=O)CSP(=S)(OCC)OCC | inactive |
| CN(C)CCc1ccc(O)cc1 | inactive |
| CC(C1CC1)C(O)(Cn1cncn1)c1ccc(Cl)cc1 (stereo not given) | inactive |
| CCCCOC(=O)[C@@H](C)Oc1ccc(Oc2ccc(C#N)cc2F)cc1 | inactive |
| Cc1nnc2n1-c1sc(CCC(=O)N3CCOCC3)cc1C(c1ccccc1Cl)=NC2 | inactive |
| CCCCOP(=O)(O)OCCCC | inactive |
| C=CC1CC=CCC1 (stereo not given) | inactive |
| CCCCOC(=O)c1ccccc1N | inactive |
| CCC#N | inactive |
| Cc1ncc2n1-c1ccc(Cl)cc1C(c1ccccc1F)=NC2 | inactive |
| C=C(C)CN(CC)c1c([N+](=O)[O-])cc(C(F)(F)F)cc1[N+](=O)[O-] | inactive |

| SMILES | Potency |
| --- | --- |
| CC(CC(C#N)(c1ccccc1)c1ccccc1)N(C)C (stereo not given) | inactive |
| ClCC(Cl)(Cl)Cl | inactive |
| CC(CCc1ccccc1)NC(C)C(O)c1ccc(O)cc1 (stereo not given) | inactive |
| CCOP(=S)(OCC)SCSP(=S)(OCC)OCC | inactive |
| Fc1cc(Br)ccc1CBr | inactive |
| CCOP(=S)(OCC)Oc1cc(-c2ccccc2)on1 | inactive |
| O=C1OC(=O)C2C1C1(Cl)C(Cl)=C(Cl)C2(Cl)C1(Cl)Cl (stereo not given) | inactive |
| O=C1CN=C(c2ccccc2)c2cc([N+](=O)[O-])ccc2N1 | inactive |
| O=C1OC(CCN2CCCCC2)OC1(c1ccccc1)c1ccccc1 (stereo not given) | inactive |
| CSc1nc(N=[N+]=[N-])nc(NC(C)C)n1 | inactive |
| CN/C(=N\[N+](=O)[O-])NCC1CCOC1 (stereo not given) | inactive |
| CNC(=O)O/N=C(\C)SC | inactive |
| NC(=O)c1cc([N+](=O)[O-])cc([N+](=O)[O-])c1 | inactive |
| Cc1cnc[nH]1 | inactive |
| CC(=O)C(Cl)Cl | inactive |
| CC(C(O)c1ccccc1)N(C)C/C=C/c1ccccc1 (stereo not given) | inactive |
| BrCCCCCCBr | inactive |
| NC(=O)O | inactive |
| COc1ccc2c(c1OC)CN1CCc3cc4c(cc3C1C2)OCO4 (stereo not given) | inactive |
| CCCCP(CCCC)CCCC | inactive |
